HCMV inh: qHTS Assay for inhibitors of the human cytomegalovirus (HCMV) | actives 4.5% (n = 410,000) | activity change, negative = inhibition, % at 57.5 µM | HFF cells, HCMV-luciferase reporter, 72 h; active compounds read low; in the data active = activity change below about -60%; inconclusive = no clear call, values can overlap the other calls; inactive = above about -39%
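Luciferase read-out from HCMV-luciferase-infected HFFs (MOI 1 PFU/cell) 72 h post infection at 37C; compounds added after 16 h cell attachment; activity normalized between buffer-only basal and Salinomycin (10uM) inhibitor controls.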
Pf growth 96h: Primary qHTS for delayed death inhibitors of the malarial parasite plastid, 96 hour incubation; P. falciparum luciferase reporter growth, 96 h; actives 6.9% (n = 320,000); Potency, µM (highest dose often 28.7 µM), for inactives: at the top dose activity change, negative = inhibition, actives largely listed as inhibitors; note: potency is the fitted concentration of half-maximal effect
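Parasite growth measured via integrated firefly luciferase reporter in P. falciparum. Infected erythrocytes at 2% hematocrit, 0.05% parasitemia final were treated 96 hours at 37 C under 5% CO2, and luminescence was read.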
Pf growth 48h: Primary qHTS for delayed death inhibitors of the malarial parasite plastid, 48 hour incubation. P. falciparum luciferase growth in erythrocytes, 48 h. actives 5.9% (n = 310,000). AID 504832, 2011. Potency, µM (top dose mostly 28.7 µM), for the others: at the top dose activity change, negative = inhibition, most hits filed as inhibitors; note: potency is the fitted concentration of half-maximal effect
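Erythrocytes infected with P. falciparum carrying an integrated firefly luciferase reporter (2% hematocrit, 0.1% parasitemia final) were exposed to compounds in RPMI 1640 with 0.5% Albumax at 37 C, 5% CO2. Growth inhibition was scored as reduced luminescence.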
HCV inhibitor: qHTS Assay for Inhibitors of Hepatitis C Virus (HCV). Huh7.5.1 HCVcc-Cre infection, luciferase reporter, 44 h. Potency, µM (highest dose often 41.8 µM), for inactives: top-dose activity change, negative = inhibition, most hits filed as inhibitors. actives 3.4% (n = 340,000); note: potency is the fitted concentration of half-maximal effect
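Whole-lifecycle infectious HCVcc-Cre system; cells 1,000/well, compound then virus (~0.5 moi) added 4 h after plating, 44 h culture. Luciferase read 15 sec following 15 min substrate incubation, room temp.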
The depositor's hits bear a star; ? = inconclusive; . = not tested or not shown; ! = not active in a repeat. Compounds with a hit are over-represented: about 13% of the library has one in this group of screens. Unless noted, calls come from the whole dose curve; as a rule, active = well fitted inhibition curve with a large enough effect; inconclusive = small, poorly fitted or top-dose-only effect, or another doubt; inactive = no such curve, though single readings can be large or run the other way. % is set by controls: 0 for no effect and ±100 for the full control effect.

SMILES	HCMV inh	Pf growth 96h	Pf growth 48h	HCV inhibitor
COc1ccc([C@@H]2[C@@H]3C(=O)N(C(C)(C)C)C(=O)[C@@H]3[C@]3(Cc4ccc(Cl)cc4)C(=O)N(c4ccc(OC)cc4)C(=O)N23)cc1	10.1	13.1µM*	?	5.6%
CCOc1cc(C2NCc3ccccc3-n3cccc32)ccc1OC (stereo unspecified)	61.8	23.3%	?	-7.0%
Cc1c(C2Nc3ccccc3C2C)[nH]c2ccccc12 (stereo unspecified)	-84.9*	.	.	.
CC(C)Sc1ncc(Cl)c(C(=O)Nc2ccc(S(=O)(=O)N3CCCCC3C)cc2)n1 (stereo unspecified)	-6.9	.	.	.
CCCCNC(=O)C(CC)(ONc1ccccc1C(F)(F)F)c1ccccc1OC (stereo unspecified)	20.0	?	10.4µM*	-3.4%
COC(=O)C1=C(c2ccc(F)cc2F)C[C@@H]2CC[C@H]1N2C(=O)N1CCC(O)CC1	-62.4*	?	3.1%	19.8%
O=C1Nc2cc(C(=O)NCCCN3CCCC3)ccc2S/C1=C\c1ccccc1	?	-0.7%	9.28µM*	11.2µM*
CCOC(=O)N1CCN(C(=O)CSc2nnc(-c3cc(OC)ccc3OC)o2)CC1	10.7	0.0%	?	10µM*!
COc1ccc(/C=C/c2nc(C)c(-c3ccccc3)c(=O)[nH]2)cc1OC	-65.1*	-98.6%	?	-0.3%
Cc1cccc(C(=O)N2CCN(c3ccc([N+](=O)[O-])c(NCc4ccco4)c3)CC2)c1	-31.0	11.7µM*	?	?
CCN(C)C1CN(Cc2cn(Cc3ccc(F)cc3)nn2)S(=O)(=O)C1 (stereo unspecified)	8.0	.	.	.
COc1ccc(OC)c(N(CC(=O)N2CCC(C)CC2)S(=O)(=O)c2ccccc2)c1	-2.6	?	?	6.5%
COc1ccccc1CCNC(=O)Cc1c(C)c2cc(Cl)c(O)cc2oc1=O	-18.2	.	.	.
CC1CCN(c2ccc(-c3cccc(NS(=O)(=O)c4cccs4)c3)nn2)CC1	81.4	.	.	.
CCCCCC(=O)N(c1ccc(OCC)cc1)S(=O)(=O)c1ccc2c(c1)n(C)c(=O)n2C	-1.0	.	.	.
Cc1nc2c3ccccc3nc(SCC(=O)N3CC(C)CC(C)C3)n2n1 (stereo unspecified)	-14.5	?	.	5.5%
O=S(=O)(NN1CCOCC1)c1cc(Cl)cc(Cl)c1O	14.6	1.65µM*	-19.0%	8.8%
O=c1c2c3c(sc2n(CCN2CCCCC2)c(=O)n1Cc1ccco1)CCCCC3	-32.1	2.62µM*	.	?
O=C(CCC(=O)OCC(=O)c1ccc([N+](=O)[O-])cc1)Nc1ccccc1Cl	.	13.1µM*	?	1.9%
O=C(CSc1nnc2[nH]c(=O)cc(-c3ccccc3)n12)Nc1cc(C(F)(F)F)ccc1Cl	61.4	.	.	.
CCC(SC1=NCCS1)C(=O)Nc1nnc(-c2ccccc2OC)s1 (stereo unspecified)	-97.3*	-25.7%	10.4%	13.0%
CCOc1ncccc1C(=O)OCC(=O)Nc1ccc(C)c(S(=O)(=O)N2CCOCC2)c1	-4.4	-11.4%	-0.6%	2.82µM*
CCCC(c1nnnn1C1CCCCC1)N1C(=O)C(=O)c2ccccc21 (stereo unspecified)	-17.3	.	.	.
COC(=O)c1cc2oc3ccccc3c2n1CC(=O)Nc1ccc(N(C)C)cc1	32.4	.	.	.
Cc1nc2c(-c3ccccc3)c(C)nn2c(C)c1CCC(=O)N1CCN(c2ccc(F)cc2)CC1	10.4	.	.	.
SMILES	HCMV inh	Pf growth 96h	Pf growth 48h	HCV inhibitor
COc1cc(N=c2ssnc2Cl)c(OC)cc1Cl	-2.9	?	28.7%	?
CN(C)S(=O)(=O)c1ccc(C(=O)NCCS(=O)(=O)N2CCN(c3ccccc3)CC2)cc1	-6.5	.	.	.
N#Cc1ccc(C(=O)Nc2cc(S(=O)(=O)N3CCOCC3)ccc2N2CCCC2)cc1	61.4	.	.	14.0%
CN(C)CC(=O)N1c2ccccc2Sc2ccc(Cl)cc21	-63.7*	-14.2%	-12.0%	?
Cc1cc(C)cc(SCc2noc(C(=O)NCCCN3CCOCC3)c2C(=O)NCCCN2CCOCC2)c1	-29.4	?	9.28µM*	1µM*
CC(NC(=O)Cc1ccc(-c2ccccc2)cc1)c1ccccc1 (stereo unspecified)	-28.3	0.9%	-6.1%	14.1µM*
CCOc1ccc(NC(=O)Nc2c[nH]c(=O)[nH]c2=O)cc1	9.9	.	.	.
CC(=O)c1oc2ccccc2c1NC(=O)COC(=O)c1ccc(-n2nc(C)cc2C)cc1	11.8	?	11.0%	?
CC(=O)c1c(C)[nH]c(C(=O)Nc2cccc(S(=O)(=O)N(C)c3ccccc3)c2)c1C	-3.0	?	?	25.1µM*
CC1=C(c2ccc(Cl)cc2)S(=O)(=O)N=C1N1CCC(C(=O)NCCc2ccco2)CC1	-3.8	.	.	.
COc1cccc(CN(C(=O)c2cc3ccccc3oc2=O)C2CCS(=O)(=O)C2)c1 (stereo unspecified)	8.3	6.57µM*	1.3%	10.9%
COc1ccc2c(c1)[C@@H](NC(C)=O)[C@H](C)[C@@H](c1ccccc1)N2C(=O)Nc1ccc(C(F)(F)F)cc1	-26.6	.	.	.
CN1CCN(c2c(F)cc3c(=O)c(C(=O)O)cn4c3c2SCC4)CC1	1.8	5.22µM*	?	9.4%
CCN(CC)C(=O)CSc1nc2c(sc(=S)n2CC)c(=O)n1-c1ccccc1	-71.6*	?	.	-29.0%
CCc1nn2c(=O)cc(COC(=O)c3ccccc3NC(=O)c3cccs3)nc2s1	51.5	.	.	.
Cc1cc(C)n(-c2ccc(C(=O)O)cc2)n1	-29.2	1.85µM*	22.3%	3.4%
O=C(Cn1c(=O)n(Cc2nc(-c3ccccc3)no2)c(=O)c2ccccc21)Nc1cccc(C(F)(F)F)c1	-7.0	.	.	.
CCc1ccc(O)c(-c2cc(C(=O)Nc3cccnc3)[nH]n2)c1	24.5	0.415µM*	?	?
CC(=O)Nc1nonc1-c1nnc(SCC(=O)Nc2ccccc2Cl)n1C	-1.8	.	.	.
COc1ccc(CNC(=O)c2cc(-c3cc(C)cc(C)c3O)n[nH]2)cc1	8.1	?	?	?
CCOC(=O)c1c(C)oc2c1c(C(c1ccncc1)N1CCOCC1)c(O)c1ccccc12 (stereo unspecified)	127.4	-1.4%	?	12.6µM*
COC(=O)c1cc2sccc2n1CC(=O)N1CCCc2ccccc21	-31.5	?	?	-22.9%
COC(=O)C(Cc1ccc(N(CCCl)CCCl)cc1)N=Cc1ccccc1O (stereo unspecified)	-103.5*	0.0%	?	?
CCOC(=O)CSc1nc2sc3c(c2c(=O)n1-c1ccc(OC)cc1)CCN(C)C3	-37.8	1.47µM*	1.85µM*	?
CN(C)S(=O)(=O)c1cc(NC(=O)CNCc2ccccc2)ccc1Cl	74.8	?	-11.2%	?
Cc1cc(C)cc(OCC(=O)Nc2c(C)ccc3nsnc23)c1	-10.5	.	.	.
COc1ccc(CNCCCSc2nnnn2-c2ccccc2)cc1	-12.2	.	.	.
Cc1ccc(C)c(Cn2c(SCC(=O)N(C)Cc3ccccc3)nc3ccccc32)c1	-18.7	.	.	.
